According to PubChem BioAssay AID1259240 (Keith Lab, Institute of Cancer Science, University of …, 2017):
Calls of active or inactive are those of the source. No stated cut-off is given here; in the data, active means fold change mostly below about -2 (no sharp cut-off); inactive means mostly above about -1.8.

assay: TERT promoter activity modulators, primary screen, cell-based, luciferase reporter, human (AID 1259240); settings: A2780 TERT promoter luciferase reporter, 16 h; at 20 µM, fold versus average of vehicle-only wells

Fold change, inactive:
CC(CC(=O)N1CCN(c2ccc([N+](=O)[O-])cc2)CC1)CC1=NS(=O)(=O)c2ccccc2N1 (centres undefined) -1.48
COC(=O)c1ccc(CSc2nc(-c3ccco3)nc3c2c(=O)n(C)c(=O)n3C)o1 -1.08
Cc1ccc(N2C(=O)c3n[nH]c(C)c3C2c2cccs2)cc1 (centres undefined) 1.21
COc1cccc(NC2SC(=O)N(c3ccccc3)C2=O)c1 (centres undefined) 1.28
CC(=O)c1ccc(N2CCN(C(=O)CCCc3nnc4n5nc(C)nc5c5ccccc5n34)CC2)cc1 -1.6
CS(=O)(=O)Nc1ccc(C2=NN(C(=O)c3ccco3)C(c3ccco3)C2)cc1 (centres undefined) 1.01
COc1ccccc1Nc1nc(N)nc(CSc2ncccn2)n1 -1.15

outcome, inactive:
CCOC(=O)CSc1nnc(-c2c[nH]c3ccccc23)n1C
COc1ccc(C2C=C(c3cccnc3)Nc3nc4ccccc4n32)cc1 (centres undefined)
